The results in this text go back to ChEMBL document CHEMBL4513216, “Probing the Open Global Health Chemical Diversity Library for Multistage-Active Starting Points for Next-Generation Antimalarials” (ACS Infect Dis, 2020).

Among all 65,000 compounds or so, about 2,100 (3.2%) showed an effect of 50% or more. The median lay at about -52%. Many of the other results were omitted from the sample, so strong results are more common in it than they were.

In the test the test system is Plasmodium falciparum. The test can be described thus: Screen against P. falciparum Asexual Blood Stage (ABS), at 5uM. It counts as functional, Dd2. The note with it: tested at 5 uM.
Take `COCCN1CCCCC12CC(=O)N(c1ccccc1OC)C2` (configuration not stated): the INHIBITION is -78.3%.

Consider `c1ccc(Cc2noc(CN3CCc4cncnc4C3)n2)cc1`, for which the INHIBITION is listed as -48.8%.

`COc1cccc(OC)c1-c1ccnc2cc(CC(=O)NC(C)C)nn12`: the INHIBITION is -158%.

Regarding `Cc1noc(C2CCN(C(=O)c3ccc(N(C)C)nc3)CC2)n1`, the INHIBITION was -27%.

Consider `CN(Cc1ccccc1)C(=O)[C@@H]1Cc2[nH]cnc2CN1C`, for which the INHIBITION is given as 42.2%.

Consider `O=C(NC1CCCN(CCCc2ccccc2)C1)C1=CCCCC1` (configuration not stated), for which the INHIBITION is listed as 2.46%.

With `N#CC1(C(=O)N2C[C@@H]3CC[C@H]2CN(Cc2cscn2)C3)CCOCC1`, the INHIBITION is -81.2%.

On to `CN(C)CC1(O)CCN(S(=O)(=O)c2cccc(F)c2)C1` (configuration not stated), for which the INHIBITION is 66.7%.

Regarding `O=C(CCn1cccn1)N1CC[C@@H](c2ccc3ccccc3c2)[C@H](O)C1`, the INHIBITION is given as 15.7%.

As for `c1cnc(NC2COC3(CCN(Cc4ccoc4)CC3)C2)nc1` (configuration not stated), the INHIBITION is listed as -27.7%.

`CN(C)Cc1ccnc(C2CCCN2Cc2ccc3ncccc3c2)n1` (configuration not stated): the INHIBITION is 42%.

As for `COc1ccc(-c2nc(CCNC(=O)NC3CCC(O)CC3)co2)cc1` (configuration not stated), the INHIBITION is listed as -13.7%.

Take `COc1nccc(N2CC[C@@H](N3CCCCCC3)[C@H](O)C2)c1C#N`: the INHIBITION amounted to 52.3%.

`COc1ccc(CN2CCCn3cnc(COC(C)C)c3C2)cc1`: the INHIBITION was -12.6%.

`c1ccc(-c2cnn3cc(CN4CCC5(CCO5)CC4)cnc23)cc1`: the INHIBITION is reported as -302%.

Turning to `O=C1CC(CNc2cncc(Cl)n2)c2ccccc2N1` (configuration not stated), the INHIBITION is listed as 66.1%.

For the compound `Clc1cccnc1N1CCC(C2CCN(Cc3cccnc3)CC2)C1` (configuration not stated), the INHIBITION is on record as -49.5%.

As for `COCc1ccc(C(=O)N2CCC(c3cc4nccnc4[nH]3)CC2)cc1`, the INHIBITION is recorded as -69.8%.

`COc1cccc(C2(C(=O)NC3CCc4nccn4C3)CCCC2)c1` (configuration not stated): the INHIBITION stood at 53.3%.

Take `Cn1cnc2c1C(COCC1CC1)CN(C(=O)c1cscn1)C2` (configuration not stated): the INHIBITION is on record as -46.3%.

Consider `CN(C[C@@H]1CCC[C@@H]2CN(c3ncccn3)C[C@@H]21)C1CC1`, for which the INHIBITION was 17.5%.

As for `COc1cc(N2CCC3(CC(=O)N(Cc4csc(C)n4)C3)C2)ncn1` (configuration not stated), the INHIBITION is reported as -10.7%.

As to `CN(C)CC(=O)N1CC2(CCN(C(=O)Nc3ccccc3)C2)C1`, the INHIBITION is on record as 50%.

For the compound `COc1cccc(CNC2CCc3ccc(C)cc32)n1` (configuration not stated), the INHIBITION was determined as 60.8%.

On to `COc1ccc(CNCCc2cc(F)cc3c2OCOC3)cc1O`, for which the INHIBITION is on record as 37%.

Take `CCC1(CC)C(=O)NC(=O)N/C1=N/c1cccc(OC)c1`: the INHIBITION amounted to -27.2%.

For the compound `CC(C)(C)c1nc(CN2CCCN(Cc3cccs3)CC2)no1`, the INHIBITION came to 30.6%.

Regarding `Cc1nc(NCCCn2cccn2)c2c(n1)c(C)nn2C`, the INHIBITION is listed as -54.6%.

Turning to `COc1c(C)cnc(CN2CCC(N(C)C(=O)C(C)OC)CC2)c1C` (configuration not stated), the INHIBITION stood at -7.99%.

Consider `CN(C)c1cccc(C(=O)N2C[C@@H]3CC[C@H]2CN(C(=O)C2CCC2)C3)c1`, for which the INHIBITION is -111%.

`Cc1ccc(N[C@@H]2CN(Cc3cc(C)on3)C[C@@H]3CCCO[C@@H]32)nn1`: the INHIBITION was -84.9%.

As for `O=C(c1ccccn1)N1CCC2(CC1)COC(COCC1CCCC1)C2` (configuration not stated), the INHIBITION is -14.7%.
